Key:
Experiment in all cases: protein-binding microarray (PBM); PBM: ~300 nM protein, 6 mM HEPES pH 7.8, 80 mM KCl, 0.5 mM EDTA, 0.5 mM EGTA, 6% glycerol, 35 ng/ul poly-dIdC, 1% milk, 1 h, room temperature; Ap Aiptasia and Nv Nematostella (sea anemones) / Co Capsaspora / Aq Amphimedon (sponge) / Dm Drosophila / Hu human; RHD is the Rel homology domain; high values mean tight binding
Conditions in all cases: dsDNA, one strand shown
GST-Ap-NF-kB RHD = target: T1, GST-Ap-NF-kB RHD (Exaiptasia pallida (Aiptasia), UniProt A0A913YAJ5 2-422)
T1 sequence: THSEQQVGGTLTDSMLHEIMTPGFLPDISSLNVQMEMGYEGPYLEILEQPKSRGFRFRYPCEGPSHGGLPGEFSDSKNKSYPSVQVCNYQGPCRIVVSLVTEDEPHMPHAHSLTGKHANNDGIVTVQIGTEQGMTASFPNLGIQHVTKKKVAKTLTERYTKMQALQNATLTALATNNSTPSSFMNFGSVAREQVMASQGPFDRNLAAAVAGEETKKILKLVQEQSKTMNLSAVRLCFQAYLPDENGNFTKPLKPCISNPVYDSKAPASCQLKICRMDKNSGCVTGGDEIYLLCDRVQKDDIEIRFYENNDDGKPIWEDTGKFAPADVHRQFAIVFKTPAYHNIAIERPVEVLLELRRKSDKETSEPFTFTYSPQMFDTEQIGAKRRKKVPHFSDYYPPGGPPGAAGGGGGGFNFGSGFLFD

[1] = target: T2, GST-Nv-NF-kB (Cys allele) (Nematostella vectensis, UniProt E5G601 2-411)
T2 sequence: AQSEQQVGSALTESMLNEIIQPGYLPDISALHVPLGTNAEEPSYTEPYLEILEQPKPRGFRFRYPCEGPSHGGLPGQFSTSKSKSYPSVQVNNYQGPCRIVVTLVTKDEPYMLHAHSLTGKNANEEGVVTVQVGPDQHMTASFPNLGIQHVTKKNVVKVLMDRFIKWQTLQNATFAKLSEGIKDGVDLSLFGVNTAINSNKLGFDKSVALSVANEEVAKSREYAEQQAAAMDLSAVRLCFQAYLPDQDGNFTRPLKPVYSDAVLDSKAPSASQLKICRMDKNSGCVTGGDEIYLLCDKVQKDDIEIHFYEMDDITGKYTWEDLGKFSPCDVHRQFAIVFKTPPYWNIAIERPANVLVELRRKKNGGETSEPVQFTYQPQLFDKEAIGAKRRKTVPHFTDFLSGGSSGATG

GST-Co-NF-kB = target: T3, GST-Co-NF-kB (Capsaspora owczarzaki, UniProt F1ARL5 200-546)
T3 sequence: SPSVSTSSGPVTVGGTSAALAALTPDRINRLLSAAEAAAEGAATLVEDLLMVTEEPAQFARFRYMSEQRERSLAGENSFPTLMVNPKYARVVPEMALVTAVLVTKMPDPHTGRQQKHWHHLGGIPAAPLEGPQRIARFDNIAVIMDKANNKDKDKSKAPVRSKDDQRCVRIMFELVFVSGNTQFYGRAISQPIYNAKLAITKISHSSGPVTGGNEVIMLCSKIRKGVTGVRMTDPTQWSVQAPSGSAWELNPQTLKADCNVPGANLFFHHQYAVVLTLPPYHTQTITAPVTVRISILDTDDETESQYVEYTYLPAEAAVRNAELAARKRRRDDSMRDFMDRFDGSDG

GST-Dm-Relish = target: T4, GST-Dm-Relish (Drosophila melanogaster, UniProt Q94527 99-473)
T4 sequence: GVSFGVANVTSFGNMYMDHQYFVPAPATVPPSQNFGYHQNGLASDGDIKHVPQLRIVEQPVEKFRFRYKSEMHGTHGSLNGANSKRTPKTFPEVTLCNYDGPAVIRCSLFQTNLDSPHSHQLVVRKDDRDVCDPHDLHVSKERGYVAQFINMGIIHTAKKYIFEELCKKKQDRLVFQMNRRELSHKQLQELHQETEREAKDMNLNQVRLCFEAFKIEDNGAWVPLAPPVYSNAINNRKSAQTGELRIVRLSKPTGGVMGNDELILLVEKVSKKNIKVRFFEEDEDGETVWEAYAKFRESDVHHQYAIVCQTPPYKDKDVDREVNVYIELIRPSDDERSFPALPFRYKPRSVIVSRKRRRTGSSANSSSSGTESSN

GST-Aq-NF-kB = target: T5, GST-Aq-NF-kB (Amphimedon queenslandica, UniProt A9Y5G7 2-389)
T5 sequence: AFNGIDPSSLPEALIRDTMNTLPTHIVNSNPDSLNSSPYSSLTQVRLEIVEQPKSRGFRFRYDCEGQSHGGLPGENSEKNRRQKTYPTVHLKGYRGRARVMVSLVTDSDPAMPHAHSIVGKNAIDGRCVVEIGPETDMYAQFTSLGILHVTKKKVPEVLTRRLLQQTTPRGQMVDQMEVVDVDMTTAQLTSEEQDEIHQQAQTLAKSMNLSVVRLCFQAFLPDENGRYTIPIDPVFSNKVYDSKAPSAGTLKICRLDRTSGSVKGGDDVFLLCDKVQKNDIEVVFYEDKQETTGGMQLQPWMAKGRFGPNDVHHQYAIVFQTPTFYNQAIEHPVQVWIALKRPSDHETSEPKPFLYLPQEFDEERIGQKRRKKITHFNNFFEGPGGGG

| Sequence | binding signal (GST-Ap-NF-kB RHD) [z-score] | binding signal [1] [z-score] | binding signal (GST-Co-NF-kB) [z-score] | binding signal (GST-Dm-Relish) [z-score] | binding signal (GST-Aq-NF-kB) [z-score] |
| --- | --- | --- | --- | --- | --- |
| CCGATTAACATCAGGGACTCCCATGATGTTAATCGGGTCTTGATTCGCTTGACGCTGCTG | 5.29 | 4.05 | 1.08 | 9.01 | 4.46 |
| CCGATTAACATCACGTGTTTCCCTGATGTTAATCGGGTCTTGATTCGCTTGACGCTGCTG | 2.62 | 2.76 | 3 | 3.51 | 3.35 |
| CCGATTAACATCAGGGTATTCCATGATGTTAATCGGGTCTTGATTCGCTTGACGCTGCTG | 3.89 | 4.62 | 1.19 | 5.81 | 4.83 |
| CCGATTAACATCAGGGTATTACCTGATGTTAATCGGGTCTTGATTCGCTTGACGCTGCTG | 4.39 | 6.02 | 1.57 | 5.28 | 7.69 |
| CCGATTAACATCAAGGGAGTACCTGATGTTAATCGGGTCTTGATTCGCTTGACGCTGCTG | 4.45 | 2.9 | 1.52 | 3.08 | 2.71 |
| CCGATTAACATCAGGGGAGAACCTGATGTTAATCGGGTCTTGATTCGCTTGACGCTGCTG | 6.35 | 4.58 | 5.4 | 5.43 | 5.51 |
| CCGATTAACATCAGGACACCCCCTGATGTTAATCGGGTCTTGATTCGCTTGACGCTGCTG | 6.35 | 5.22 | 2.5 | 6.86 | 7.67 |
| CCGATTAACATCACGGGAATCCCTGATGTTAATCGGGTCTTGATTCGCTTGACGCTGCTG | 6.64 | 5.96 | 3.81 | 10.1 | 7.15 |
| CCGATTAACATCAGGGGAGGAAATGATGTTAATCGGGTCTTGATTCGCTTGACGCTGCTG | 3.45 | 4.2 | 7.38 | 1.91 | 3.51 |
| CCGATTAACATCACAAACGGGGCTGATGTTAATCGGGTCTTGATTCGCTTGACGCTGCTG | 1.5 | 2.75 | 1.3 | 1.33 | 3.49 |

From publication PMC5700166
